Tests used:
[1] = molecular target: T1, Tyrosine-protein kinase ITK/TSK (Homo sapiens) (UniProt Q08881); details: at 1 µM;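 also: values are mean percent inhibition of ITK from the GSK PKIS screen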
T1 sequence (whole entry): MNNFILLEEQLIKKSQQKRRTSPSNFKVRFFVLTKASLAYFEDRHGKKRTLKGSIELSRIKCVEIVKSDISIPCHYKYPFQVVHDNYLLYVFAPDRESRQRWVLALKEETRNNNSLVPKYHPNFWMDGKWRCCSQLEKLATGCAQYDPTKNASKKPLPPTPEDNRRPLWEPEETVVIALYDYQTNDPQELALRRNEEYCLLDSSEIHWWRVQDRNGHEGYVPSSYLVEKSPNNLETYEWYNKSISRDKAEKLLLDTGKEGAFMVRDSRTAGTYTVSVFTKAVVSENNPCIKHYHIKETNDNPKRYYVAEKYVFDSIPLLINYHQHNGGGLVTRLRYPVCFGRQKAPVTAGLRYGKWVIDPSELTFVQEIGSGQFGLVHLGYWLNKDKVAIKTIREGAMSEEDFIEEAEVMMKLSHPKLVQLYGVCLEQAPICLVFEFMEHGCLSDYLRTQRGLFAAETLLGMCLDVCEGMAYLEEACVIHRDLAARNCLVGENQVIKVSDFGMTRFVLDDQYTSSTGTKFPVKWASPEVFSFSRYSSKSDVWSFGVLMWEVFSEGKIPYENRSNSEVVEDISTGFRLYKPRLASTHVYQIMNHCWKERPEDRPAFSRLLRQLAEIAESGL

[2] = molecular target: Tyrosine-protein kinase JAK1 (Homo sapiens) (UniProt P23458); details: at 0.1 µM
[3] = molecular target: Tyrosine-protein kinase JAK1 (Homo sapiens) (UniProt P23458); details: at 1 µM
[4] = molecular target: Tyrosine-protein kinase JAK2 (Homo sapiens) (UniProt O60674); details: at 0.1 µM
[5] = molecular target: Tyrosine-protein kinase JAK2 (Homo sapiens) (UniProt O60674); details: at 1 µM
[6] = molecular target: T2, Tyrosine-protein kinase JAK3 (Homo sapiens) (UniProt P52333); details: at 0.1 µM
T2 sequence (whole entry): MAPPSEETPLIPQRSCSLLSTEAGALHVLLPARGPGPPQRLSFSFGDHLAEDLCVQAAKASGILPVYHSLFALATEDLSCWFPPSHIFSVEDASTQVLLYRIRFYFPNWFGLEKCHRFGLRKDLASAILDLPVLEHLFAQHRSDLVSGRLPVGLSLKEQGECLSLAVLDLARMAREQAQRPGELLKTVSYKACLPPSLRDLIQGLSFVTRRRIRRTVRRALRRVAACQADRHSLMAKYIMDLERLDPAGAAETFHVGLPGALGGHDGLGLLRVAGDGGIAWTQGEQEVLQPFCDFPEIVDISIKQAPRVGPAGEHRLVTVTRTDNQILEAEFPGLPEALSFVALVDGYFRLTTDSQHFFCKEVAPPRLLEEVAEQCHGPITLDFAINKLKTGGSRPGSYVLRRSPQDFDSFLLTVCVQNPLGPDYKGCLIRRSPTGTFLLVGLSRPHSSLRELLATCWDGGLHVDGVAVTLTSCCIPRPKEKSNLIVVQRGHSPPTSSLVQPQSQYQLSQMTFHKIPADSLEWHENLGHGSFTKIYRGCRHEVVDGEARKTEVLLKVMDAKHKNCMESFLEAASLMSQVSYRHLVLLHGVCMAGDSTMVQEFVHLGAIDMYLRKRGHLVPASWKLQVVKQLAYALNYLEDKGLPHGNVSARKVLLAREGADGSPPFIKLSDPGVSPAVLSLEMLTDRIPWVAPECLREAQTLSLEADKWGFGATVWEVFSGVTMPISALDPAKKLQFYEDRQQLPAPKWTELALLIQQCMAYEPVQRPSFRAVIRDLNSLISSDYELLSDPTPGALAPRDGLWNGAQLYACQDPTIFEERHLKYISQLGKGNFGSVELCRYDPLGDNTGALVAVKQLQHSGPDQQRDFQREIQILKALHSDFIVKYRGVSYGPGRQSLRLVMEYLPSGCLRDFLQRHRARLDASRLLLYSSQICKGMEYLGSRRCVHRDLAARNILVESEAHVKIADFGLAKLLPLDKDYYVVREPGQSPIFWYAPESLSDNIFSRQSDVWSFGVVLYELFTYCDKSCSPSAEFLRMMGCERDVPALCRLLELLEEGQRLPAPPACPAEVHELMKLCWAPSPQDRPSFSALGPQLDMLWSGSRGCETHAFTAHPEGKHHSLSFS

[7] = molecular target: T2, Tyrosine-protein kinase JAK3 (Homo sapiens); details: at 1 µM
[8] = molecular target: Vascular endothelial growth factor receptor 2 (Homo sapiens) (UniProt P35968); details: at 0.1 µM
[9] = molecular target: Vascular endothelial growth factor receptor 2 (Homo sapiens) (UniProt P35968); details: at 1 µM
[10] = molecular target: Mast/stem cell growth factor receptor Kit (Homo sapiens) (UniProt P10721); details: at 0.1 µM;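 also: values are mean inhibition of KIT, from the GSK PKIS dataset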
Chain of Mast/stem cell growth factor receptor Kit (Homo sapiens) (P10721 whole entry): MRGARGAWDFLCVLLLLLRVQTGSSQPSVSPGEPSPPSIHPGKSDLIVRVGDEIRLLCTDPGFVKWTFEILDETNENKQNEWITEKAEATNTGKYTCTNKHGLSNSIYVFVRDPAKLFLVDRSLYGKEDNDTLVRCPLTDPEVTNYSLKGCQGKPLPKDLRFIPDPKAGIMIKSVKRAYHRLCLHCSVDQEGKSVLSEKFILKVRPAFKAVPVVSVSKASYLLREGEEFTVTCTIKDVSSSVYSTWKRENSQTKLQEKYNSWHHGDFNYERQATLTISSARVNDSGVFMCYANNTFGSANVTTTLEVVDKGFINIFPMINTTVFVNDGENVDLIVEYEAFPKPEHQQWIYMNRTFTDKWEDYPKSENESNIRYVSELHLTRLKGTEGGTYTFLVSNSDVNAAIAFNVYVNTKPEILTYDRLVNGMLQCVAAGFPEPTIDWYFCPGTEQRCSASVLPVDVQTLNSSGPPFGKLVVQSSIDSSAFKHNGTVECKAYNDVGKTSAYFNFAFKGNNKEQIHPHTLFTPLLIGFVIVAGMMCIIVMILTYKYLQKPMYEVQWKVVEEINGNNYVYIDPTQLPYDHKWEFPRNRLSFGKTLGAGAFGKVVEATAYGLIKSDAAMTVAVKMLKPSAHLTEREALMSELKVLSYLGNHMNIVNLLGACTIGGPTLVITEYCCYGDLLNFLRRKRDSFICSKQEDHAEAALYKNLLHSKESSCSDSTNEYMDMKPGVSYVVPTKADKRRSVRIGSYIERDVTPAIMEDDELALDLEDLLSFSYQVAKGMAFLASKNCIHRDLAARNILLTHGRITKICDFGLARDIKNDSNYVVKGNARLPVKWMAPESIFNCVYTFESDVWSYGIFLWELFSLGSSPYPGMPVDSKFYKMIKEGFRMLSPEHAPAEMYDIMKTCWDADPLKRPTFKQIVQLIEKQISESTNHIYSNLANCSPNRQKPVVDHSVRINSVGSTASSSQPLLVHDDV

Chain of Tyrosine-protein kinase JAK1 (Homo sapiens) (P23458 whole entry): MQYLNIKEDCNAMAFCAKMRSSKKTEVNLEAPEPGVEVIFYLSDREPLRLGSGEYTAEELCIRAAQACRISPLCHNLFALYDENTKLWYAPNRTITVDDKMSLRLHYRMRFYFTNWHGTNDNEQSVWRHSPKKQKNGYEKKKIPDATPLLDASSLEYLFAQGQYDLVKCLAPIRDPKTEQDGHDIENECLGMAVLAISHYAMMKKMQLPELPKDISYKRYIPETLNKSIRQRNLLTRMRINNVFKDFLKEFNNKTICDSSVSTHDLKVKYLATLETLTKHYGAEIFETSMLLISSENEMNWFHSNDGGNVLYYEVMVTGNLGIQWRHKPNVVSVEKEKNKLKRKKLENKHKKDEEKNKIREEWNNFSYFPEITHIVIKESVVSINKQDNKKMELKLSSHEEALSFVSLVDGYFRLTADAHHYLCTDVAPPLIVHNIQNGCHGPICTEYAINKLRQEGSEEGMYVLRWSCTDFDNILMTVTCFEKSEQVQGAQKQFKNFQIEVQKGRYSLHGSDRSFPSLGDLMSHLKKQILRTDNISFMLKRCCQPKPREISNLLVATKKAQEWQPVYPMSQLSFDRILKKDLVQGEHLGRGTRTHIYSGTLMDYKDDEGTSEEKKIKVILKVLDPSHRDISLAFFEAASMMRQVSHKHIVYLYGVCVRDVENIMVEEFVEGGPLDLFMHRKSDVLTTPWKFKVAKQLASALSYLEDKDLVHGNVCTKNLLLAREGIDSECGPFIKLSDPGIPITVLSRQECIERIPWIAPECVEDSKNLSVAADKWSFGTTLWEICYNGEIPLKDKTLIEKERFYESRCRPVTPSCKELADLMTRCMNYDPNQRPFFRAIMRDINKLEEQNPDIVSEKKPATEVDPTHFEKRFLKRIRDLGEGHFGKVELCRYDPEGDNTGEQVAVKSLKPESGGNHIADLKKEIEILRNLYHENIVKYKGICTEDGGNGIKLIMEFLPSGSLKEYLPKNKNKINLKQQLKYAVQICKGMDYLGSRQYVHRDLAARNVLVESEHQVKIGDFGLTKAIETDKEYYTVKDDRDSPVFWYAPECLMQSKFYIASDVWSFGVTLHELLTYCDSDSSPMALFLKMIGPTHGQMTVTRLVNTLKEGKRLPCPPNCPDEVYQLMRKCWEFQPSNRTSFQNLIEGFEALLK
Chain of Vascular endothelial growth factor receptor 2 (Homo sapiens) (P35968 whole entry): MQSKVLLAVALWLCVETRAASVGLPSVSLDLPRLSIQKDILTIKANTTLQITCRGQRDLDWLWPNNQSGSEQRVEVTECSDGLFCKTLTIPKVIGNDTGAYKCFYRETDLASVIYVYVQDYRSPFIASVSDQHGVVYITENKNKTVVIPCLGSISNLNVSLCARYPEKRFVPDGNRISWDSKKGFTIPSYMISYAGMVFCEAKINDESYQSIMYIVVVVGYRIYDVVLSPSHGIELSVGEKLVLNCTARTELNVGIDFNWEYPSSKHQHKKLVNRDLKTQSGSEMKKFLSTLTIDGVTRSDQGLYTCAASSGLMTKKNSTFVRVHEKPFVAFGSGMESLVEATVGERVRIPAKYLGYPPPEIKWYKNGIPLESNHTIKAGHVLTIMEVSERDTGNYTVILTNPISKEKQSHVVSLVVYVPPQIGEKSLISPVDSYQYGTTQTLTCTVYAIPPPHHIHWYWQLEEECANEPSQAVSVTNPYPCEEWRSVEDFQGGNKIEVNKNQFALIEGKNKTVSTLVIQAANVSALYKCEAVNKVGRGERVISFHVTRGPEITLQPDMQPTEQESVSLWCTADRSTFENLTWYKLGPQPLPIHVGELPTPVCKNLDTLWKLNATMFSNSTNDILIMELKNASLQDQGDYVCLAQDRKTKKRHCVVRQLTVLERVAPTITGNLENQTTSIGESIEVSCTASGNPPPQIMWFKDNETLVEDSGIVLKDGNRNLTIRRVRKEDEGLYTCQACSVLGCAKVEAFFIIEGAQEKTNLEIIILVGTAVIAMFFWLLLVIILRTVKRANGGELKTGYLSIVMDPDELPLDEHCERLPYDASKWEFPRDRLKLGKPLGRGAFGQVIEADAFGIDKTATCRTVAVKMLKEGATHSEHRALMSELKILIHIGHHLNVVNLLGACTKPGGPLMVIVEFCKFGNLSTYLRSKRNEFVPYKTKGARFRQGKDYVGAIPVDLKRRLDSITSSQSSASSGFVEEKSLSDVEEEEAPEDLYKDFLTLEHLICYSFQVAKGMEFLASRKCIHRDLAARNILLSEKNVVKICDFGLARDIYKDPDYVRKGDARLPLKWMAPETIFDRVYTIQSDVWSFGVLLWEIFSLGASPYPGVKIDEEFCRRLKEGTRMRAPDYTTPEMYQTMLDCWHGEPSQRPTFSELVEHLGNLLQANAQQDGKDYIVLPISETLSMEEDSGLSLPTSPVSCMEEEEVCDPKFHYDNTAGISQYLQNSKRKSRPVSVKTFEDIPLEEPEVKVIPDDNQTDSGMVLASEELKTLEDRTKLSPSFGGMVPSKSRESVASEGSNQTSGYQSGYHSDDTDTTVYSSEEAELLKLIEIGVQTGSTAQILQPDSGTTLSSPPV
Chain of Tyrosine-protein kinase JAK2 (Homo sapiens) (O60674 whole entry): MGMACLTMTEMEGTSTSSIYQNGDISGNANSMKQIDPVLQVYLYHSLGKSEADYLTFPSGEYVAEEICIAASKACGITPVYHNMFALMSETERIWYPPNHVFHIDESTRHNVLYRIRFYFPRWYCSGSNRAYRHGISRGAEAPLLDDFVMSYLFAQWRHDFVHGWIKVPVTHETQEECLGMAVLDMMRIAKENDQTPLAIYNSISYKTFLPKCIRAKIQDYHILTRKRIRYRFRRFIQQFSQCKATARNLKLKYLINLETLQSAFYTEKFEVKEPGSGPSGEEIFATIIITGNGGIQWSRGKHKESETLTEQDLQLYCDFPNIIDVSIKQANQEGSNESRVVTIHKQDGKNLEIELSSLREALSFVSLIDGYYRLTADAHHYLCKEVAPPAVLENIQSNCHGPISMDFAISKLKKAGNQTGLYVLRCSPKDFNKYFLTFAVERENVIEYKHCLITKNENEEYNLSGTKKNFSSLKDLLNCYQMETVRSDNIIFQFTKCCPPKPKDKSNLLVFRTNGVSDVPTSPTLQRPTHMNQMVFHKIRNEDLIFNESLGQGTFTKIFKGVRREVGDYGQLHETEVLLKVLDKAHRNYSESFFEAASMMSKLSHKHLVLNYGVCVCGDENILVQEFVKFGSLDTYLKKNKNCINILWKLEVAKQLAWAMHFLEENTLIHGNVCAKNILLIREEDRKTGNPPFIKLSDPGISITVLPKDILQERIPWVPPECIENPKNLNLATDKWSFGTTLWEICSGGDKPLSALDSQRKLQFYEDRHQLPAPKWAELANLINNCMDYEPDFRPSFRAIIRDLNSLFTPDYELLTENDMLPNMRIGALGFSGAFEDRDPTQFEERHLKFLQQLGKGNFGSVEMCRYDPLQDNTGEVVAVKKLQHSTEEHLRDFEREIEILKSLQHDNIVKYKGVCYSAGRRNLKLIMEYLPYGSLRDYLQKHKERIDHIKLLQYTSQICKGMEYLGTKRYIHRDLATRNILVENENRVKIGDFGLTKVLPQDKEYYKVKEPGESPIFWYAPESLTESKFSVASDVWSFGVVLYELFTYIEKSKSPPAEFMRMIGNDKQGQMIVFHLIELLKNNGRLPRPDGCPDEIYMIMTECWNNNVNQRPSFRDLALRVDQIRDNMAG

SMILES | inhibition [1] [%] | inhibition [2] [%] | inhibition [3] [%] | inhibition [4] [%] | inhibition [5] [%] | inhibition [6] [%] | inhibition [7] [%] | inhibition [8] [%] | inhibition [9] [%] | inhibition [10] [%]
O=C1Nc2ccccc2/C1=C/Nc1ccc2[nH]c(=O)[nH]c2c1 | 5.35 | 3.96 | 20.8 | 1.12 | 1.93 | -1.44 | 8.66 | 13.7 | 48.1 | –
CCS(=O)(=O)c1ccc(OC)c(Nc2nccc(N(C)c3ccc4c(C)n[nH]c4c3)n2)c1 | 1.96 | 3.52 | 5.13 | 1.45 | -0.31 | -1.93 | -1.6 | 78.7 | 76.8 | 44.2
c1ccc(Cc2nc3ccc(Nc4ncnc5ccccc45)cc3[nH]2)cc1 | 1.07 | 1.47 | 5.36 | 1.11 | 1.7 | -1.75 | 2.4 | 2.38 | 5.81 | 6.44
Cc1cc(Cl)cc2c1NC(=O)C2=NNc1ccc(S(N)(=O)=O)cc1 | 1.14 | 2.03 | 12.7 | -0.3 | 0.42 | -0.31 | 0.84 | 1.84 | 4.19 | –
CCS(=O)(=O)c1ccc(OC)c(Nc2ncc(-c3cccc(OC)c3)o2)c1 | 5.9 | -0.79 | -4.39 | 0.87 | 1.58 | -1.19 | 5.85 | 48.4 | 73.2 | 73.4
CN(C)C(=O)O[C@H]1CN[C@H](C#Cc2cc3ncnc(Nc4ccc(OCc5cccc(F)c5)c(Cl)c4)c3s2)C1 | 1.42 | 2.35 | 4.66 | 1.84 | 1.89 | -0.68 | 1.63 | 4.69 | 9.06 | 2.32
Cc1cc(-c2ccccn2)cc(C)c1/C=C/c1cncc(-c2nn[nH]n2)c1 | 0.66 | 4.47 | 3.3 | 2.08 | 2.43 | 0.16 | 0.72 | 3.45 | 14.2 | 4.89
Nc1nccc(C#Cc2cncnc2Nc2ccc(OCc3cccc(F)c3)c(Cl)c2)n1 | 3.09 | 2.03 | 2.27 | 1.73 | 1.57 | 0.41 | 4.42 | 6.4 | 10.6 | 3.65
Nc1nccc(-c2c(-c3ccc(F)cc3)nn3cc(C(F)(F)F)ccc23)n1 | 0.43 | -0.26 | 1.9 | -0.24 | -1.98 | -1.7 | -0.29 | 0.31 | 0.56 | -1.06
NS(=O)(=O)c1ccc(NC=C2C(=O)Nc3ccc4ncsc4c32)cc1 | 15.1 | 9.37 | 50.7 | 2.72 | 23.6 | 22.7 | 63.7 | 60.5 | 71 | 68.4
C[C@@H](Oc1cc(-n2cnc3ccc(OC[C@@H](O)CO)cc32)sc1C(N)=O)c1ccccc1Cl | 0.81 | -2.88 | 0.21 | -0.63 | 0.06 | -0.17 | 19.7 | 1.39 | 22.2 | -0.46
NS(=O)(=O)c1ccc(Nc2cc(-c3cccc(O)c3)n[nH]2)cc1 | 4.07 | 4.66 | 7.23 | 1.41 | 1.95 | -1.44 | 1.25 | 9.9 | 19.2 | 33.2
COc1cc2ncn(-c3cc(OCc4ccccc4S(C)(=O)=O)c(C#N)s3)c2cc1OC | 11.5 | 3.78 | 5.39 | 2.72 | 29.4 | 5.19 | 55 | 25.6 | 67.3 | 5.42
NS(=O)(=O)c1cccc(Nc2cc(-c3ccc(F)cc3)n[nH]2)c1 | 6.64 | 3.56 | 10.4 | 0.36 | 1.81 | -1.55 | 1.11 | 5.37 | 15.3 | 34.5
COc1cc(Nc2nccc(-c3cnn4ncccc34)n2)cc(OC)c1 | 11.8 | 4.49 | 22.9 | 1.89 | 36.4 | 7.71 | 60.5 | 14.8 | 63.8 | 96.2
Oc1cccc(-c2nc(-c3ccccc3)[nH]c2-c2ccncc2)c1 | 1.61 | 9.17 | 5.42 | 1.43 | 2.51 | 0.73 | 9.09 | 30.8 | 70.9 | 4.95
Cc1nc(-c2ccccc2)n2nc(NCCCN3CCOCC3)ncc12 | 1.89 | 3.7 | 4.63 | 0.5 | 1.89 | -2.38 | 0.04 | 2.59 | 5.25 | 3.52

SMILES | inhibition [1] [%] | inhibition [2] [%] | inhibition [3] [%] | inhibition [4] [%] | inhibition [5] [%] | inhibition [6] [%] | inhibition [7] [%] | inhibition [8] [%] | inhibition [9] [%] | inhibition [10] [%]
COc1cc(/C=N/Nc2ncnc3c2cnn3C(C)C)ccc1O | 5 | 2.44 | 14.2 | 0.62 | 0.55 | 0.75 | 3.25 | 4.03 | 19.8 | 8.94
Cc1ccc2c(c1)/C(=N/Nc1ccc(S(N)(=O)=O)cc1)C(=O)N2 | 1.38 | -1.86 | -1.74 | -1.17 | -0.24 | 0.33 | 4.38 | 2.62 | 22.6 | 27.8
CCn1c(-c2nonc2N)nc2ccc(F)cc21 | 1.52 | 5.5 | 10.5 | 1.07 | 1.29 | -1.62 | -1.23 | 5.19 | 6.9 | 5.81
Cc1ccc(C(=O)NC2CC2)cc1-c1ccc2[nH]ncc2c1 | -0.97 | -3.33 | -8.73 | -1.66 | -1.51 | 1.08 | 2.55 | -3.15 | 3.28 | -5.04
Nc1ccc(C#Cc2cncnc2Nc2ccc(OCc3cccc(F)c3)c(Cl)c2)cc1 | 1.02 | 0.18 | 0.58 | 0.74 | 0.43 | -2.62 | -0.39 | 1.13 | 5.84 | 5.48
CN(C)c1cc2c(Nc3ccc4c(cnn4Cc4ccccc4)c3)ncnc2cn1 | 0.99 | 3.23 | -0.82 | 0.91 | 2.18 | -0.53 | 0.54 | 4.41 | 18.2 | 3.49
NS(=O)(=O)c1ccc(-c2cc3ccncc3cc2OCc2ccccc2)cc1 | 0.35 | 3.02 | 10 | 1.43 | 3.23 | -0.75 | -1.27 | 4.82 | 8.11 | 4.01
COC(=O)c1cncc(/C=C/c2c(C)cc(O)cc2C)c1 | 1.55 | 2.46 | 4.21 | 0.81 | 2.05 | -1.76 | 0.99 | 2.37 | 4.91 | 32.9
NC(=O)c1sc(-n2cnc3ccccc32)cc1OCc1ccccc1Br | 2.17 | 4.07 | 3.98 | 1.97 | 2.84 | -2.53 | 0.23 | 0.79 | 13.6 | 5.61
ON=C1CCc2cc(-c3nc(C4CCNCC4)[nH]c3-c3ccncc3)ccc21 | 0.87 | -0.79 | 0.05 | -0.01 | 0.28 | -1.58 | 3.17 | 1.06 | 4.49 | -3
Cc1cc(O)cc(C)c1/C=C/c1cncc(C(=O)N(C)C)c1 | 1.94 | 4.52 | 5.42 | 1.7 | 3.22 | -0.76 | 1.31 | 7.06 | 12.3 | 4.12
CS(=O)(=O)CCNCc1nc(-c2ccc3ncnc(Nc4ccc(OCc5cccc(C(F)(F)F)c5)cc4)c3c2)cs1 | 2.53 | 1.05 | 3.96 | 1.09 | 3.08 | -0.8 | 1.6 | 2.88 | 9.28 | 1.96
COc1cccc(-n2nc(C)c3c(N/N=C(\C)c4ccncc4)ncnc32)c1 | -0.01 | 0.91 | 4.07 | -0.64 | 1.79 | -1.14 | 0.38 | 1.62 | 4.01 | 1.56
CC(C)c1ccc(Nc2nccc(-c3cnn4ncccc34)n2)cc1 | 1.41 | 2.68 | 8.98 | 2.04 | 8.72 | 0.01 | 6.19 | 5.7 | 14.6 | 68.6
Cc1ccc(Nc2ccnc(Nc3cccc(C(N)=O)c3)n2)cc1O | 0.3 | 5.16 | 32.7 | 5.29 | 45.8 | -4.07 | 14 | 76.9 | 90.7 | 8.57
Cc1ccc(O)cc1Nc1ccnc2ccc(S(C)(=O)=O)cc12 | 1.21 | 3.67 | 11.8 | 1.33 | 2.12 | -1.23 | 0.26 | 70.1 | 71.1 | 13.2

— ChEMBL document CHEMBL1961873, “Compounds: GSK PKIS; Assays: Nanosyn kinase panel” (2012)
